Rows were chosen to be rich in hits. Some 19% of all compounds tested hit in one or more screens of this group.
KB-3-1 tox: kills parental KB-3-1 adenocarcinoma cells; actives 1.4% (n = 400,000); KB-3-1 viability, CellTiter-Glo ATP luminescence, 72 h; Potency, µM (doses to about 46.1 µM), most hits filed as cytotoxic; also: nearly all actives have a fitted effect of over 60% in size
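72 h, 37 °C compound treatment of KB-3-1 parental cells; CellTiter-Glo added, 10 min, luminescence read. Data corrected against DMSO-only plates and normalized before curve fitting.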
KB-V1 cytotox: kills drug-selected multidrug resistant KB-V1 cells; KB-V1 MDR cells viability, CellTiter-Glo, 72 h; Potency, µM (doses to about 46.1 µM), hits mostly cytotoxic; actives 3.4% (n = 400,000); also: nearly all actives have a fitted effect of over 60% in size
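Cytotoxicity toward P-gp-expressing KB-V1 cells was determined as loss of CellTiter-Glo luminescence after 72 h at 37 degrees C. Compounds were tested in quantitative HTS format across a concentration range, with curves fitted to normalized data.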
DT40 TDP1 no CPT: qHTS for Inhibitors of human tyrosyl-DNA phosphodiesterase 1 (TDP1): qHTS in cells in absence of CPT. DT40 Tdp1-/- hTDP1 cells, no CPT, ATP luminescence, 48 h. Potency, µM (top dose mostly 46.2 µM), hits mostly inhibitors. actives 15% (n = 420,000). AID 686978, 2013; also: nearly all actives have a fitted effect of over 55% in size
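Camptothecin absent (DMSO only). Human TDP1-complemented DT40 knockout cells, 400 cells/well, 37 °C for minimum 48 hr; ATP measured via CellTiter-Glo, 30 min dark incubation, luminescence.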
TDP1 cell CPT: growth inhibition of DT40 Tdp1-/-;hTDP1 cells with camptothecin (screen for TDP1 inhibitors); AID 686979; actives 12% (n = 420,000); Potency, µM (doses to about 46.2 µM), actives largely listed as inhibitors; chicken DT40 Tdp1-/-;hTDP1 cells + 20 nM CPT, ATP luminescence, 48 h; also: nearly all actives have a fitted effect of over 55% in size
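Cell growth measured by CellTiter-Glo luminescence after a minimum 48 h, 37 C compound exposure with 20 nM CPT in Tdp1-knockout DT40 cells stably expressing hTDP1, seeded 400/well; qHTS titration format.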
HT1080-NT tox: kills 2HG-producing HT-1080-NT fibrosarcoma cells; HT-1080-NT fibrosarcoma viability, CellTiter-Glo ATP luminescence, 48 h; Potency, µM (highest dose often 46.1 µM), actives largely listed as cytotoxic; actives 1.6% (n = 360,000);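 also: NT is the 2HG producing partner of a matched IDH1 knockdown line; nearly all actives have a fitted effect of over 55% in size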
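HT-1080-NT; 750 cells/well; 5% FBS RPMI; 48 h compound, 37 degrees C; CellTiter-Glo luminescence; curve fitting and curve-class assignment.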
HT1080 IDH1KD tx: HT-1080 IDH1 knockdown cell toxicity (counter line) | HT-1080 IDH1 knockdown viability, ATP luminescence, 48 h | Potency, µM (titrated, usually from 46.1 µM), usual class: cytotoxic | actives 2% (n = 360,000) | AID 686971
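CellTiter-Glo luminescence after 48 h compound exposure at 37 degrees C of IDH1-knockdown HT-1080 cells in 5% FBS RPMI. %Activity scaled between DMSO wells and cell-free media wells, with curves fitted and assigned curve classes.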
A number is an active result; 0 = inactive; ? = inconclusive; - = no result shown; ! = a repeat was not active; [ ] = another dose, or the depositor's remark. Calls follow the shape of the dose curve; as a rule, active = well fitted curve in the direction sought with a large enough effect; inconclusive = small, poorly fitted or top-dose-only effect, or another doubt; inactive = no such curve, though single readings can be large; an effect the other way counts as inactive or inconclusive.

SMILES	KB-3-1 tox	KB-V1 cytotox	DT40 TDP1 no CPT	TDP1 cell CPT	HT1080-NT tox	HT1080 IDH1KD tx
COc1ccccc1-c1cc(C(=O)N/N=C\c2cnn(C)c2C)c2ccccc2n1	0	?	?	?	0	0
COCCn1c(=S)[nH]c2ccccc21	0	0	0	0	0	0
COc1ccc(-n2nc([N+](=O)[O-])c(=NCCc3ccccc3)n2O)cc1	0	?	?	16µM	0	0
CCc1cc(C(c2cccc(OC)c2)N2CCOCC2)c(NC(=O)c2ccccc2)s1 (stereo not drawn)	0	0	15µM	?	0	?
Nn1c(SCc2ccc(Br)cc2)nnc1-c1cccnc1	0	0	0	0	0	0
Cc1ccc(C)n1-c1c(C(=O)NCCCN2CCN(c3ccc(F)cc3)CC2)sc2ncccc12	0	0	?	21µM	-	-
CCN(c1ccccc1)c1nnc(NC(=O)Nc2ccc(Br)c(C)c2)s1	0	0	4.11µM	3.26µM	-	-
COc1nnc(-c2ccc(N3CCCCC3)c(NC(=O)c3ccccc3Cl)c2)c2ccccc12	-	-	6.5µM	6.5µM	-	-
Cc1ccccc1C(=O)Nc1ccc2c(c1)nc(CCNC(=O)c1ccco1)n2C	0	0	0	0	0	0
CC1=C(C(=O)OCC2CCCO2)C(c2cccc(C(F)(F)F)c2)C2=C(CC(c3ccco3)CC2=O)N1 (stereo not drawn)	15.8µM	?	?	?	0	?
Cc1ccc(CSc2nc3ccncc3[nH]2)cc1	12µM	0	15µM	?	?	?
CCSc1nc2sc3c(c2c(=O)n1CC)CC(C)(C)OC3	0	0	?	?	0	0
C[C@@H]1CN([C@@H](C)CO)C(=O)c2cc(NC(=O)C3CCCCC3)ccc2O[C@@H](C)CCCCO[C@@H]1CN(C)C(=O)CCCN(C)C	0	0	0	0	0	0
CC1c2cc3c(cc2CCN1C(=O)c1cccc(Cl)c1)OCCCO3 (stereo not drawn)	?	5.8µM	6.5µM	7.3µM	21µM	?
CCOC(=O)c1ccn(-c2nc(-c3cccc(OC)c3)cc(C(F)(F)F)n2)n1	0	0	21µM	15µM	-	-
Cc1cc2c(cc1C)NC(CC(=O)NCc1ccccc1)C(=O)N2 (stereo not drawn)	0	?	0	?	0	0
Cc1[nH]c2ccccc2c1/C=N/NC(=O)c1cccs1	0	?	0	?	0	0
COc1cc(Nc2ncc3c(n2)CCN(Cc2cccc(C)c2)C3)cc(OC)c1	?	?	3.3µM	3.7µM	-	-
CCc1nnc(N/N=C/c2cccs2)n1N	0	0	?	26µM	0	0
COc1ccccc1NC(=O)CN(c1ccc(C23CC4CC(CC(C4)C2)C3)cc1)S(C)(=O)=O	0	0	15µM	13µM	?	?
CCN(CC)c1ccc(Nc2cc3n(c(=O)n2)CCc2cc(OC)c(OC)cc2-3)cc1	0	0	?	0	25.9µM	?
COc1ccccc1NC(=O)c1c(NC(=O)COc2ccccc2)sc2c1CCCCC2	0	0	0	0	-	-
COc1cccc(CN2CC(C(=O)NCCc3nccs3)CCC2=O)c1 (stereo not drawn)	0	0	0	0	0	0
COc1ccc(OC)c(NC(=O)C2CCN(S(=O)(=O)c3c(C)noc3/C=C/c3ccc(C)cc3)CC2)c1	0	0	?	0	-	-
CC1=CC(=O)C(C(C)C)=CC1=NC(=O)c1ccc(C)cc1	0	0	2.1µM	2.3µM	0	0
SMILES	KB-3-1 tox	KB-V1 cytotox	DT40 TDP1 no CPT	TDP1 cell CPT	HT1080-NT tox	HT1080 IDH1KD tx
O=C(O)C1CC=CCC1C(=O)Nc1ccc(Oc2ccc(Cl)cc2)cc1 (stereo not drawn)	0	0	?	?	0	0
Cc1cc(C(=O)NC2CCCc3c2cnn3-c2cccc(C)c2C)n(C)n1 (stereo not drawn)	0	?	0.21µM	0.15µM	?	?
O=C(CCN1CCCCC1)c1ccccc1	0	0	13µM	11µM	0	0
CCC(C(=O)NCc1ccc(OC)c(OC)c1)n1nc(C)c2c(C)n(-c3ccc(C)cc3)nc2c1=O (stereo not drawn)	-	-	23.1µM	16.4µM	-	-
COC(=O)c1ccc(-c2nc(CN3CCN(Cc4cccc(C)c4)CC3)c(C)o2)cc1	0	0	23µM	?	0	0
CC(C)Oc1ccc(S(=O)(=O)N2CCOCC2)cc1NC(=O)CCCSc1ccccc1	0	0	?	?	0	0
Cc1cccc(N(CC(=O)NCc2ccc3c(c2)OCO3)C(=O)CCC(=O)Nc2ccccn2)c1	0	?	?	?	0	0
CC1CCN(C(=O)COC(=O)Cn2cnc3ccccc32)CC1	0	0	0	0	0	0
Cc1ccc(CSc2ccc3nnc(-c4ccccn4)n3n2)cc1	0	?	16.4µM	11.6µM	0	0
COc1cc(C2Nc3ccccc3NC3=C2C(=O)CC(C)(C)C3)cc(OC)c1OC (stereo not drawn)	0	0	0	0	0	0
O=C1CCCCC1Sc1nnc(-c2ccc3c(c2)OCO3)o1 (stereo not drawn)	0	0	0	0	0	0
O=C(NCc1ccccc1)c1ccc2c(c1)CCN2S(=O)(=O)c1ccc(Cl)cc1	0	0	?	?	-	-
CCCC(=O)N1CCN(c2nc(CC(C)C)c3c(c2C#N)CCC3)CC1	?	?	23.1µM	?	0	0
CO/N=C(\C(=O)N[C@@H]1C(=O)N2C(C(=O)O)=C(CSc3nc(=O)c(O)nn3C)CS[C@H]12)c1csc(N)n1	-	-	0	0	-	-
O=C(O)CN1C(=O)c2ccc(C(=O)c3ccccc3)cc2C1=O	0	0	0	0	0	0
Cc1ccc(S(=O)(=O)N2CCCC2c2nc3ccccc3s2)cc1 (stereo not drawn)	0	20.6µM	?	?	0	0
O=C(Nc1ccc(Cl)cn1)c1ccc([N+](=O)[O-])o1	0	?	15µM	2.3µM	23µM	21µM
O=C(NCCS(=O)(=O)N1CCN(Cc2ccccc2)CC1)c1ccc(F)cc1	0	0	?	?	0	0
C[N+]1(CCC(=O)c2ccccc2)CCCCC1	?	0	2.6µM	3.3µM	0	0
COc1ccc(OC)c(NC(=O)c2nnn(Cc3ccccc3C)c2N)c1	9.2µM	0	?	?	-	-
NC(N)=NCCCC(NC(=O)c1ccccc1)C(=O)Nc1ccc2ccccc2c1 (stereo not drawn)	0	0	?	0	0	0
O=C(NCC1CCCO1)c1cc(S(=O)(=O)N2CCCCC2)ccc1Cl (stereo not drawn)	0	0	0	0	0	0
O=C(Nc1ccccc1)c1ccc(NCc2cccnc2)c(S(=O)(=O)N2CCOCC2)c1	0	0	15µM	0	0	0
COc1cccc(N2CCN(C(=O)c3[nH]c(C)c(C(C)=O)c3C)CC2)c1	6.31µM	5.62µM	4.47µM	5.62µM	7.08µM	5.62µM
O=C(Nc1nccs1)[C@@H]1CC=C[C@@H]2CCN(C3CC3)C(=O)[C@@H]21	0	0	0	0	-	-

Screening results from PubChem.
